Measurements reported in PubChem BioAssay AID720518 (National Center for Advancing Translational Sciences (NCATS), 2013).
Records with an inconclusive call do not appear. Entries that show only a call come without a potency. Activity calls are given as the source filed them. Calls come from the whole dose curve.

assay: qHTS for Inhibitors of Cell Surface uPA Generation: Wild-type Protective Antigen (WT-PrAg) Counterscreen for Cherry-picked Compounds; details: cells, WT protective antigen toxicity counterscreen; series mostly up to 115 µM

SMILES	Potency
CCOC(=O)CN1C(=O)N[C@@H](c2ccccc2)C(C(C)=O)=C1C	inactive
CCOC(=O)C1=C(CN2CCN(C(=O)c3ccco3)CC2)NC(=O)NC1c1ccccc1 (stereo not given)	inactive
CC1Cc2nc(SCC(=O)N3CCCC3)n(C)c(=O)c2S1 (stereo not given)	inactive
COc1ccc(C(=O)OCC(=O)N(C)C2CCS(=O)(=O)C2)cc1S(=O)(=O)N(C)Cc1ccccc1 (stereo not given)	inactive
Cc1ccc(NC2CCCN(C(=O)Cc3nonc3C)C2)cc1C (stereo not given)	inactive
C[C@@]12C(=O)N(CC3CCCO3)CC(=O)N1[C@H]1c3cc(Cl)ccc3OC[C@@H]1[C@@H]2c1ccccc1 (stereo not given in full)	inactive
CC(=O)c1ccc2c(c1)c1ccccc1n2CC(C)C	inactive
CCC(=O)N(Cc1cc2ccc(C)cc2[nH]c1=O)c1ccccc1OC	inactive
Cc1ccccc1OCCC(=O)NNC(=O)c1ccccc1F	inactive
Cc1ccc(C)c(NC(=O)CCN2CCN(c3ccccc3F)CC2)c1	inactive
C/C(=N\NC(=O)c1cccc([N+](=O)[O-])c1)c1cccnc1	inactive
COc1ccccc1NC(=O)N1C[C@@H]2C[C@@H](C1)c1cccc(=O)n1C2	inactive
CCOC(=O)Oc1c(OC)cc(C(=O)O[C@@H]2C[C@@H]3CN4CCc5c([nH]c6cc(OC)ccc56)[C@H]4C[C@@H]3[C@H](C(=O)OC)[C@H]2OC)cc1OC	inactive
CCOC(=O)N1CCN(c2c(NCCCN3CCCCCC3)c(=O)c2=O)CC1	inactive
CCN1CCN(C(c2ccccc2)c2nnnn2Cc2ccc3c(c2)OCO3)CC1 (stereo not given)	inactive
COC(=O)/C(C#N)=C/c1c(N2CCN(c3ccccc3)CC2)nc2c(C)cccn2c1=O	inactive
COc1cc2cc(CN(CCN3CCOCC3)C(=O)Nc3ccc(F)cc3)c(=O)[nH]c2cc1OC	inactive
Cc1cc(C)cc(NC(=O)Cc2ccc(NC3=NC4CS(=O)(=O)CC4S3)cc2)c1 (stereo not given)	inactive
O=C(NC1CCCC1)c1nc2c(nnn2Cc2ccccc2Cl)c(=O)[nH]1	inactive
Cc1cc(=O)[nH]c(=S)[nH]1	inactive

SMILES	Potency
O=C(NCc1ccccn1)C1CCN(C(=O)c2cc3sccc3n2Cc2ccc(F)cc2)CC1	inactive
O=C(CSc1nncs1)NC(=O)NCc1ccco1	inactive
C=CCn1c(SCc2ccc(C(=O)NCCO)cc2)nc2ccccc2c1=O	inactive
CCOC(=O)C1(CC2CCCCO2)CCN(Cc2nccn2-c2cccc(C)c2)CC1 (stereo not given)	inactive
CN(C)C(=S)Nc1ccc(S(=O)(=O)N2CCCCC2)cc1	inactive
COC(=O)[C@H](CC(C)C)N(Cc1ccccc1)S(=O)(=O)N(Cc1ccc(OC)cc1)[C@@H](CC(C)C)C(=O)OC	inactive
COc1cccc(C(=O)NCC(c2ccco2)N2CCc3ccccc3C2)c1 (stereo not given)	inactive
O=C(O)CCc1nn2c3ccccc3n(CC(=O)O)c2nc1=O	inactive
COc1cccc(CN(C)C(=O)c2cc(S(=O)(=O)N3CCCC3)ccc2C)c1OC	inactive
CCCCCOC(=O)C1=C(C)NC(=O)NC1c1ccccc1 (stereo not given)	inactive
O=C(NCC1CCCO1)c1ccc(NC(=O)c2ccc([N+](=O)[O-])cc2)cc1 (stereo not given)	inactive
CCN(CC)c1c([N+](=O)[O-])c(=O)sc2ccccc12	inactive
O=C(NCC1CCCO1)c1c(O)c2cccc3c2n(c1=O)CCC3 (stereo not given)	inactive
CCn1nc(NS(=O)(=O)c2ccccc2)c2cc3cc(C)ccc3nc21	inactive
CCn1nc(C)c(CNC(=O)C2CCC(=O)N(CCc3ccc(OC)cc3)C2)c1C (stereo not given)	inactive
CCN(CC)S(=O)(=O)c1ccc(C(=O)Nc2nnc(COC)o2)cc1	inactive
COC(=O)CSc1nc(N2CCOCC2)c2c(c1C#N)CCCC2	inactive
Cn1c(SCC(=O)NCCc2ccccc2)ncc(C(=O)Nc2ccc(F)cc2)c1=O	inactive
CCOC(=O)C(CC)n1cnc2c(nnn2-c2ccccc2)c1=O (stereo not given)	inactive
COc1ccc(/C=C/C(=O)Nc2ccccc2Cl)cc1S(=O)(=O)N1CCOCC1	inactive
